Compound activity from PubChem BioAssay.
ELG1 DNA repair – qHTS screen for small molecules that inhibit ELG1-dependent DNA repair in human embryonic kidney (HEK293T) cells expressing luciferase-tagged ELG1; Potency, µM (titrated, usually from 46.1 µM), for the others: at the top dose activity change, negative = inhibition, usual class: inhibitors; HEK293T ELG1-luciferase reporter, luminescence, 16 h; DNA damage induced by 5-fluorouridine; actives 2.3% (n = 330,000); further: potency means the concentration at half of the fitted maximal effect; nearly all actives have a fitted effect of over 55% in size
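In this reporter screen, reduction of luminescence relative to DMSO vehicle indicated activity. Compounds and 5-fluorouridine were added together to 2,000 cells per well, incubated for 16 hr at 37 °C, then developed with ONE-Glo.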
TDP1 cell CPT – qHTS for Inhibitors of human tyrosyl-DNA phosphodiesterase 1 (TDP1): qHTS in cells in presence of CPT; actives 12% (n = 420,000); chicken DT40 Tdp1-/-;hTDP1 cells + 20 nM CPT, ATP luminescence, 48 h; Potency, µM (highest dose often 46.2 µM), for the others: at the highest dose activity change, negative = growth inhibition, usual class: inhibitors; AID 686979, 2013; further: potency means the concentration at half of the fitted maximal effect; nearly all actives have a fitted effect of over 55% in size
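Chicken DT40 Tdp1-/- cells stably complemented with human TDP1 were seeded at 400 cells/well in medium containing 20 nM camptothecin, exposed to pin-transferred compounds, and grown at 37 °C for at least 48 hr. Viability was read as ATP luminescence.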
IL1B secr inh – qHTS for Inhibitors of Inflammasome Signaling: IL-1-beta AlphaLISA Primary Screen. THP-1 LPS/ATP IL-1B secretion, AlphaLISA, 16 h; stronger effect = lower value. activity change, % at 57.5 µM. actives 4.7% (n = 360,000); in the data active means activity change below about -50%; inconclusive means mostly about -30% to -49%
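THP-1 cells pretreated 1 hr with compounds (up to 57.5 uM final), then stimulated with LPS (250 ng/mL final) plus ATP (1.25 mM final); secreted IL-1B measured by AlphaLISA after 16 hr, decreased signal indicating inhibition.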
Giardia killer – Small Molecules that selectively kill Giardia lamblia: qHTS. activity change, % at 7.66 µM, hits read low. actives 0.15% (n = 340,000). Giardia lamblia trophozoite viability. AID 540267, 2011; in the data active means activity change below about -80%; inconclusive means between about -30% and that limit;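 further: parasites exposed to compound for two days anaerobically before the ATP read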
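Anaerobic 48 hrs incubation at 37 deg C of 100 trophozoites/well with test compounds; ATPLite 1-Step luminescence, 15-30 min RT, reports cellular ATP as viability.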
TDP1 inh – qHTS Assay for Inhibitors of Tyrosyl-DNA Phosphodiesterase (TDP1); recombinant TDP1, AlphaScreen DNA substrate cleavage; actives 0.28% (n = 350,000); Tyrosyl-DNA phosphodiesterase 1 (Homo sapiens), Q9NUW8; Potency, µM (series often up to 130 µM), for inactives: at the top dose activity change, negative = inhibition, hits mostly inhibitors; further: potency means the concentration at half of the fitted maximal effect; nearly all actives have a fitted effect of over 40% in size
Target sequence (Q9NUW8 whole entry, looked up): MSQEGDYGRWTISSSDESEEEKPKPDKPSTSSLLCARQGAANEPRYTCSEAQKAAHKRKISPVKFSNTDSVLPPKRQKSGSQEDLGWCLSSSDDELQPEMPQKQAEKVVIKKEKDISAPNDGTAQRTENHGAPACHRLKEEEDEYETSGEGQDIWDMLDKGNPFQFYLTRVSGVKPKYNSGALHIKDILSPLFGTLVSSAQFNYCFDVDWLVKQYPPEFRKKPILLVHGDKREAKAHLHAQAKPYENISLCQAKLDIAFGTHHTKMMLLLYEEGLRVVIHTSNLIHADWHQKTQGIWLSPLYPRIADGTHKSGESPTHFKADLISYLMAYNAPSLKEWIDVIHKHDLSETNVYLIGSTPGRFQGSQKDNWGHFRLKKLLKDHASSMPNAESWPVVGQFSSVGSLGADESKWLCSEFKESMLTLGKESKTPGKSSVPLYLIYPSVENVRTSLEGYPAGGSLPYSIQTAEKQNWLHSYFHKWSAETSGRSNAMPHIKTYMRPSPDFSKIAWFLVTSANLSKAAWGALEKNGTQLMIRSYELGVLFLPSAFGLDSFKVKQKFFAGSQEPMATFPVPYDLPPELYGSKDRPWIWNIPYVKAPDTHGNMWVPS
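Compounds were preincubated with Tdp1 (1 nM final) for 15 min at room temperature before substrate (15 nM final) started a 5 min reaction; beads (10 ug/ml final) were then added for 10 min before AlphaScreen detection.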
TDP1 cell noCPT – qHTS for Inhibitors of human tyrosyl-DNA phosphodiesterase 1 (TDP1): qHTS in cells in absence of CPT | DT40 Tdp1-/- hTDP1 cells, no CPT, ATP luminescence, 48 h | Potency, µM (series often up to 46.2 µM), for the others: top-dose activity change, negative = growth inhibition, actives largely listed as inhibitors | actives 15% (n = 420,000); further: potency means the concentration at half of the fitted maximal effect; nearly all actives have a fitted effect of over 55% in size
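Growth kinetics read by CellTiter-Glo luminescence after ≥48 hr at 37 °C. Cells: DT40 Tdp1-/- stably carrying human TDP1, 400 per well, compound exposure in the absence of CPT (DMSO vehicle).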
The depositor's hits bear a star; [ ] = another dose, or the depositor's remark. In the library only some 19% were active in any assay of this set; here they are far more common. Unless noted, the call rests on the fitted dose curve; in most records, active means well fitted curve in the direction sought with a large enough effect; inconclusive means small, poorly fitted or top-dose-only effect, or another doubt; inactive means no such curve, though single readings can be large; an effect the other way counts as inactive or inconclusive. On the % scale 0 is the no-effect control and ±100 the full control effect.

For O=C1Nc2cc(C(=O)NCCN3CCCCCC3)ccc2S/C1=C\c1ccccc1 the results were ELG1 DNA repair inconclusive, TDP1 cell CPT 13µM*, IL1B secr inh -93*, Giardia killer inconclusive, TDP1 inh 6% and TDP1 cell noCPT 12µM*.
`COc1ccc(C(=O)OCc2c(F)cccc2Cl)cc1S(=O)(=O)N1CCOCC1` gave ELG1 DNA repair inconclusive, TDP1 cell CPT -12%, IL1B secr inh -4, Giardia killer -14, TDP1 inh 0%[56.1 µM] and TDP1 cell noCPT -27%.
For CCCCCCN1CCN(C2CN(Cc3cn(Cc4ccccc4)nn3)S(=O)(=O)C2)CC1 (stereo unspecified) the results were TDP1 cell CPT -29%, IL1B secr inh -15 and TDP1 cell noCPT inconclusive.
`CNCc1ccccc1Sc1cc(O)ccc1O` gave ELG1 DNA repair 4%, TDP1 cell CPT 1.8µM*, IL1B secr inh -100*, Giardia killer 7, TDP1 inh 11% and TDP1 cell noCPT 3.7µM*.
`NC(=O)c1sc2nc(-c3cccnc3)ccc2c1N` gave ELG1 DNA repair inconclusive, TDP1 cell CPT inconclusive, IL1B secr inh -67*, Giardia killer -25, TDP1 inh -3% and TDP1 cell noCPT inconclusive.
For CN(CCC#N)C(=O)COC(=O)c1c2c(nc3ccccc13)/C(=C\c1ccco1)CC2 the results were TDP1 cell CPT 21µM*, IL1B secr inh -63*, Giardia killer -3 and TDP1 cell noCPT 13µM*.
Screening CCCN1CCC(=O)N(C(CSc2ccc(C)cc2)CC(C)C)CC1 (stereo unspecified) returned Giardia killer 7 and TDP1 inh 10%.
O=C(Cc1ccc(F)cc1)Nc1nnc(SCC(=O)NC2CCCC2)s1 was read as ELG1 DNA repair -4%, TDP1 cell CPT 21%, IL1B secr inh -8, Giardia killer -12, TDP1 inh -2% and TDP1 cell noCPT -3%.
`CCN(CC(=O)Nc1ccccc1OC)C(=O)c1cc(-c2ccccc2)nn1-c1ccccc1` gave ELG1 DNA repair inconclusive, TDP1 cell CPT 21µM*, IL1B secr inh -10, Giardia killer 8, TDP1 inh 8% and TDP1 cell noCPT inconclusive.
`CC(=O)NC(=S)NNC(=O)COc1ccc(Br)cc1` gave ELG1 DNA repair inconclusive, TDP1 cell CPT -38%, IL1B secr inh -4, Giardia killer -7, TDP1 inh 6% and TDP1 cell noCPT 1%.
`CCCCCCCCCCOC(=O)Cn1c(COc2ccccc2)[n+](C)c2ccccc21` gave ELG1 DNA repair -28%, TDP1 cell CPT 5.8µM*, IL1B secr inh 0, Giardia killer 6 and TDP1 cell noCPT 2.6µM*.
Screening CCOc1ccc2nc(N(CCCN(C)C)C(=O)c3ccc(S(=O)(=O)N4CCCC4)cc3)sc2c1 returned ELG1 DNA repair 1%, TDP1 cell CPT inconclusive, IL1B secr inh 0, Giardia killer -19, TDP1 inh 8% and TDP1 cell noCPT -29%.
For CCCCCCn1c(=O)n2n(c1=O)[C@@H]1CN(S(=O)(=O)c3ccc(C)cc3)C[C@]1(O)[C@@H](OC(=O)NC1CC1)C2 the results were TDP1 cell CPT inconclusive, IL1B secr inh 4 and TDP1 cell noCPT 16µM*.
Cc1ccc(NC(=O)C2CCCN(c3ncnc4c3nc3n4CCCCC3)C2)cc1F (stereo unspecified) was read as TDP1 cell CPT 18µM*, TDP1 inh 6% and TDP1 cell noCPT 23µM*.
`COc1ccc(C(CNC(=O)CCNS(=O)(=O)c2ccccc2C(F)(F)F)N2CCOCC2)cc1` (stereo unspecified) gave TDP1 cell CPT -13%, IL1B secr inh -12, Giardia killer -6 and TDP1 cell noCPT -8%.
`COc1ccc(OC2C=CC(C#Cc3ccc(C(C)(C)C)cc3)OC2CO)cc1` (stereo unspecified) gave TDP1 inh 1%[21 µM].
`Cn1c(=O)c2c3c(sc2n2cnnc12)CCC3` gave ELG1 DNA repair 2%, TDP1 cell CPT -26%, IL1B secr inh 33, Giardia killer 8, TDP1 inh -2% and TDP1 cell noCPT -24%.
`CCCN(C(=O)CCc1nc(-c2ccc(OC)cc2)no1)c1ccccc1F` gave TDP1 cell CPT inconclusive, TDP1 inh -2% and TDP1 cell noCPT 16µM*.
Screening CCCCOc1ccc(C2CCC(C(C)=O)C(C)C2)cc1 (stereo unspecified) returned ELG1 DNA repair inconclusive, TDP1 cell CPT inconclusive, IL1B secr inh -4, Giardia killer -21, TDP1 inh -3% and TDP1 cell noCPT 23µM*.
Screening CCOC(=O)c1ccc(NC(=O)CCc2nc(-c3ccccc3Cl)no2)cc1 returned ELG1 DNA repair -5%, TDP1 cell CPT 16µM*, IL1B secr inh 54, Giardia killer -7, TDP1 inh 1% and TDP1 cell noCPT 15µM*.
For O=C(C[n+]1cc(Br)cc2ccccc21)c1ccccc1 the results were ELG1 DNA repair -18%, TDP1 cell CPT 18µM*, IL1B secr inh 26, Giardia killer -12, TDP1 inh 6% and TDP1 cell noCPT 18µM*.
CN(C)C=NC(=O)c1cc2c(n(-c3ccccc3)c1=O)CC(C)(C)CC2=O was read as TDP1 cell CPT 3%, TDP1 inh 1% and TDP1 cell noCPT 2%.
`Cc1cc([N+](=O)[O-])ccc1NC(=O)Nc1ccccc1F` gave ELG1 DNA repair inconclusive, TDP1 cell CPT inconclusive, IL1B secr inh -99*, Giardia killer -10, TDP1 inh 4% and TDP1 cell noCPT inconclusive.
`CC1(C)CC=CC(COC(=O)c2ccccc2C(=O)O)C1` (stereo unspecified) gave TDP1 cell CPT -5%, IL1B secr inh 14, Giardia killer -6 and TDP1 cell noCPT -25%.
For O=C(Oc1ccccc1F)c1nc(SCc2ccccc2F)ncc1Cl the results were TDP1 cell CPT -7%, TDP1 inh -2% and TDP1 cell noCPT -8%.
Screening CCCOc1ccc(C2c3c(oc4ccc(F)cc4c3=O)C(=O)N2CCc2ccc(OC)cc2)cc1 (stereo unspecified) returned TDP1 cell CPT 1%, TDP1 inh 2% and TDP1 cell noCPT -28%.
